Several values for one entry are separate records, joined by “and”; a condition that tells them apart may be missing. Equal values may be shown once. Results filed as inconclusive are left out. Entries that show only a call come without a potency. A structure can be active in one record and inactive in another. Activity calls are given as the source filed them. Unless noted, calls come from the whole dose curve; as a rule, active = well fitted curve in the direction sought with a large enough effect in the repeat runs; inconclusive = weak or mixed curves; inactive = no such curve, though single readings can be large; an effect the other way counts as inactive or inconclusive.
How the values were obtained:
[1] = A CellTox Green Cytotoxicity Assay to monitor cytotoxicity in HepG2 cells - 0 hour (AID 1224882); note: nearly all actives have a fitted effect of over 35% in size; note: potency is the fitted concentration of half-maximal effect
In short: (§1)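 HepG2, 600 cells/well premixed w/ CellTox Green; 5 h settle, 37 C/5% CO2; pintool cpd add (DMSO); 37 C, 40 h; fluorescence read at 0, 8, 16, 24, 32, 40 h.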

[2] = A CellTox Green Cytotoxicity Assay to monitor cytotoxicity in HepG2 cells - 32 hour (AID 1224883); note: nearly all actives have a fitted effect of over 50% in size; note: potency is the fitted concentration of half-maximal effect
In short: as §1

[3] = A CellTox Green Cytotoxicity Assay to monitor cytotoxicity in HEK293 cells - 8 hour (AID 1224884); note: nearly all actives have a fitted effect of over 35% in size; note: potency is the fitted concentration of half-maximal effect
In short: (§2)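 Read-out: fluorescence of a cell-impermeant cyanine dye staining DNA of dead cells, proportional to cytotoxicity. HEK293, 600 cells/well with reagent, compound (23 nL DMSO) added after 5 h; reads at 0, 8, 16, 24, 32, 40 h.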

[4] = qHTS RealTime-Glo MT Cell Viability Assay in HepG2 cells - 16 hour (AID 1224885); note: nearly all actives have a fitted effect of over 50% in size; note: potency is the fitted concentration of half-maximal effect
In short: (§3)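 Viability was tracked continuously by NanoLuc luminescence from prosubstrate reduced by living HepG2 cells, at successive time points over 40 h of compound exposure. Cells with reagent were preincubated 5 h at 37 °C before compound addition.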

[5] = qHTS RealTime-Glo MT Cell Viability Assay in HEK293 cells - 24 hour (AID 1224886); note: nearly all actives have a fitted effect of over 50% in size; note: potency is the fitted concentration of half-maximal effect
In short: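 Viability tracked continuously by luminescence as live cells reduce a prosubstrate for NanoLuc; HEK293 cells preincubated 5 h, compound-treated at 37 C, and read at 0, 8, 16, 24, 32 and 40 h.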

[6] = qHTS RealTime-Glo MT Cell Viability Assay in HEK293 cells - 8 hour (AID 1224887); note: nearly all actives have a fitted effect of over 50% in size; note: potency is the fitted concentration of half-maximal effect
In short: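 Luminescence readout at each listed time point; HEK293, 600 cells/well, RealTime-Glo MT reagent added with cells; compounds pinned (23 nL in DMSO) after 5 h at 37 C; continuous culture at 37 C.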

[7] = A CellTox Green Cytotoxicity Assay to monitor cytotoxicity in HEK293 cells - 16 hour (AID 1224888); note: nearly all actives have a fitted effect of over 35% in size; note: potency is the fitted concentration of half-maximal effect
In short: as §2

[8] = qHTS RealTime-Glo MT Cell Viability Assay in HepG2 cells - 0 hour (AID 1224889); note: nearly all actives have a fitted effect of over 50% in size; note: potency is the fitted concentration of half-maximal effect
In short: as §3

[9] = A CellTox Green Cytotoxicity Assay to monitor cytotoxicity in HepG2 cells - 8 hour (AID 1224890); note: nearly all actives have a fitted effect of over 45% in size; note: potency is the fitted concentration of half-maximal effect
In short: as §1

[10] = qHTS assay to identify small molecule antagonists of the estrogen receptor alpha (ER-alpha) signaling pathway using the BG1 cell line in the presence of 0.1 nM 17-beta-estradiol - cell viability counter screen (AID 1259241); note: nearly all actives have a fitted effect of over 40% in size; note: potency is the fitted concentration of half-maximal effect
In short: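 Viability in VM7Luc4E2 cells after 22 hr compound exposure under 0.1 nM 17beta-estradiol stimulation, by CellTiter-Fluor.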

[11] = biological target: Androgen receptor (Homo sapiens) (UniProt P10275); assay: qHTS assay to identify small molecule antagonists of the androgen receptor (AR) signaling pathway using the MDA cell line in the presence of 0.5 nM R1881 (AID 1259243); note: nearly all actives have a fitted effect of over 50% in size; note: potency is the fitted concentration of half-maximal effect
In short: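 MDA-kb2, MMTV-luc (AR/GR elements); 3,000 cells/well; cpd + 0.5 nM R1881 final; 16 hr 37C, 0% CO2; ONE-Glo 30 min RT; luminescence.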

[12] = biological target: Estrogen receptor (Homo sapiens) (UniProt P03372); assay: qHTS assay to identify small molecule antagonists of the estrogen receptor alpha (ER-alpha) signaling pathway using the BG1 cell line in the presence of 0.1 nM 17-beta-estradiol (AID 1259244); note: nearly all actives have a fitted effect of over 50% in size; note: potency is the fitted concentration of half-maximal effect
In short: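 Luminescence after ONE-Glo (30 min, room temperature) measured ERE-luciferase activity in VM7Luc4E2 cells treated 22 h with compound and 0.1 nM final 17beta-estradiol as stimulator.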

[13] = qHTS assay to identify small molecule agonists of the sonic hedgehog signaling (Shh) pathway - cell viability counter screen (AID 1259366); note: nearly all actives have a fitted effect of over 50% in size; note: potency is the fitted concentration of half-maximal effect
In short: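 Stable Gli1-Luc NIH/3T3 clone, 2,000 cells/well. Compound exposure 24hr at 37C. Read-out: CellTiter-Fluor fluorescence.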

[14] = qHTS assay to identify small molecule antagonists of the sonic hedgehog signaling (Shh) pathway - cell viability counter screen (AID 1259367); note: nearly all actives have a fitted effect of over 55% in size; note: potency is the fitted concentration of half-maximal effect
In short: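 Viability was read by CellTiter-Fluor fluorescence in the same wells, reagent added 23 hr into compound treatment and incubated 1 hr at 37C. The 3T3 Gli1-Luc reporter cells (2,000/well) received conditioned medium after compound and ran 24 hr.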

[15] = qHTS assay to identify small molecule agonists of the sonic hedgehog signaling (Shh) pathway (AID 1259368; calls by dose curve;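 note: NIH/3T3-derived 3T3Gli1-Luc cells carrying a stable Gli1-driven firefly luciferase reporter; series mostly up to about 92 µM; nearly all actives have a fitted effect of over 15% in size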)
In short: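 Read-out: firefly luciferase luminescence from a Gli1 response element reporter stably integrated in NIH/3T3-derived 3T3Gli1-Luc cells, measured 30 min at room temperature after reagent addition. Compound exposure lasted 24 hr at 37 C, 5% CO2.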

[16] = qHTS assay to identify small molecule antagonists of the sonic hedgehog signaling (Shh) pathway (AID 1259369; calls by dose curve; note: nearly all actives have a fitted effect of over 45% in size; note: potency is the fitted concentration of half-maximal effect)
In short: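 Luminescence readout: firefly Luc under Gli1 response element in 3T3Gli1-Luc cells (NIH/3T3 clone). Antagonist mode, stimulation by conditioned medium; compound exposure 24hr at 37 C, 5% CO2.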

[17] = qHTS assay to identify small molecule antagonists of the androgen receptor (AR) signaling pathway using the MDA cell line in the presence of 0.5 nM R1881 - cell viability counter screen (AID 1259242); note: nearly all actives have a fitted effect of over 45% in size; note: potency is the fitted concentration of half-maximal effect
In short: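 Live-cell protease fluorescence, CellTiter-Fluor, 30 min at 37C. Cells: MDA-kb2, 3,000/well, preincubated 5 hr. Compounds plus 0.5 nM R1881 final, 16 hr, 37C, 0% CO2.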

[18] = qHTS assay to identify small molecule HDAC inhibitors (AID 1259364);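 note: wild-type HCT-116 cells with endogenous class I/II HDAC activity; top concentration of the series differs between compounds; nearly all actives have a fitted effect of over 45% in size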
In short: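 HCT-116 (wild type), 1,500 cells/well, overnight; compound 2 hr 37C 5% CO2; HDAC-Glo I/II reagent 30 min RT; luminescence readout.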

[19] = qHTS assay to identify small molecule HDAC inhibitors - cell viability counter screen (AID 1259365)
In short: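 Cytotoxicity was gauged in wild-type HCT-116 cells after a brief 2hr treatment with DMSO-dissolved compounds at 37C and 5% CO2, using CellTiter-Glo luminescence developed for 30min at room temperature.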

[20] = qHTS assay to identify small molecule phospholipidosis (PLD) inducers (AID 1259344; active = well fitted curve in the direction sought with a large enough effect; an effect the other way counts as inactive or inconclusive)
In short: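 Phospholipid accumulation was scored by imaging: fixed, Hoechst-counterstained HepG2 cells stained with LipidTOX Red after 24 h compound exposure at 37 C. Read-outs were pit count and pit intensity per well or per cell, with amiodarone and DMSO controls.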

Chain of Estrogen receptor (Homo sapiens) (P03372 whole entry, looked up): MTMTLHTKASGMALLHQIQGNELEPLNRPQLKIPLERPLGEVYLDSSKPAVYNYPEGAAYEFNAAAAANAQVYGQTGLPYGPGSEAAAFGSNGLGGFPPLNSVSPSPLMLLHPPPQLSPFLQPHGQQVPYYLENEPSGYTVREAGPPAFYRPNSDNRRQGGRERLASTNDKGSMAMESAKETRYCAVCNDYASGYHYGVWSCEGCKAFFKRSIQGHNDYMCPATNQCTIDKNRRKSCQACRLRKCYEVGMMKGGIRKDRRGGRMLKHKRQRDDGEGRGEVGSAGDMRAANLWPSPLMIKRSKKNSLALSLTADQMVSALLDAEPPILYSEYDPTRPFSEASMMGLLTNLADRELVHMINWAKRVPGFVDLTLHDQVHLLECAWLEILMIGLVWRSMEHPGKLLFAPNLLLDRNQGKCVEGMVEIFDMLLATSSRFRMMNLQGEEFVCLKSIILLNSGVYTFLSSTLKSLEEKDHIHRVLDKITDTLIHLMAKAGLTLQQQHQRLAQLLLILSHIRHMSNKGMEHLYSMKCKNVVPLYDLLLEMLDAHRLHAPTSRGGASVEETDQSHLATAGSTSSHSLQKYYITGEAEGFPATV
Chain of Androgen receptor (Homo sapiens) (P10275 whole entry, looked up): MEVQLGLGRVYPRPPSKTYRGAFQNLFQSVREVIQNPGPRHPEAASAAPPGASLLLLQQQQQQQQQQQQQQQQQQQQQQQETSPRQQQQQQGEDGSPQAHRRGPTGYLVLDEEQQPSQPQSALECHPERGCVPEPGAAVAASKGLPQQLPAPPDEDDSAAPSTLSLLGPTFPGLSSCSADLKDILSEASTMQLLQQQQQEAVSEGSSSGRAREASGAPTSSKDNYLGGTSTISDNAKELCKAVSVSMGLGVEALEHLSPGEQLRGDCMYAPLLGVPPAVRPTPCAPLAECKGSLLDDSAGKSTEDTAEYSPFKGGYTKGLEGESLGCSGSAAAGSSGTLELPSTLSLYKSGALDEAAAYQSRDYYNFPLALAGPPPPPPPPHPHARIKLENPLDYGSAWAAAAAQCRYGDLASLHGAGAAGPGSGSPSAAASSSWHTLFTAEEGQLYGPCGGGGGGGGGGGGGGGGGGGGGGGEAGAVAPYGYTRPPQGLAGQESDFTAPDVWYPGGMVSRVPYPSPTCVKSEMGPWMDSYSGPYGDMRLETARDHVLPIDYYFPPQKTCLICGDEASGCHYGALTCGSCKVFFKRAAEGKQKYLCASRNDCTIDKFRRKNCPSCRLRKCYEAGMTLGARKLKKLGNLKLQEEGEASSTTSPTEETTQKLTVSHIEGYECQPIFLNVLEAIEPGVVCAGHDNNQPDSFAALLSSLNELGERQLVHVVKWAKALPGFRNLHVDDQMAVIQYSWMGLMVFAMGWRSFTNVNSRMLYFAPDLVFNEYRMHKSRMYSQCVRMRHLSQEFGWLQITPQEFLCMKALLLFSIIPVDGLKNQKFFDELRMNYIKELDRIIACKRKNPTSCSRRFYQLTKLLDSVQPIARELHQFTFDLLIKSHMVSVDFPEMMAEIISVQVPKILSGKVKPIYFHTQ

SMILES	Potency [1]	Potency [2]	Potency [3]	Potency [4]	Potency [5]	Potency [6]	Potency [7]	Potency [8]	Potency [9]	Potency [10]	Potency [11]	Potency [12]	Potency [13]	Potency [14]	Potency [15]	Potency [16]	Potency [17]	Potency [18]	Potency [19]	Potency [20]
O=Nc1ccc(Nc2ccccc2)cc1	inactive	49.2 µM (active) and 43.6 µM (active)	inactive	43.6 µM (active)	6.96 µM (active) and 9.77 µM (active)	15.6 µM (active) and 21.9 µM (active)	inactive	19.6 µM (active)	inactive	inactive	48.8 µM (active) and 54.5 µM (active)	inactive	24.5 µM (active) and 24.3 µM (active)	27.4 µM (active) and 54.5 µM (active)	inactive	1.38 µM (active) and 2.43 µM (active)				
COC(=O)c1cccc(C(=O)OC)c1	inactive and 38.9 µM (active)	inactive and 24.5 µM (active)	inactive and 43.6 µM (active)	inactive	inactive	inactive		inactive	inactive and 43.6 µM (active)	inactive	inactive	inactive	inactive	inactive	inactive	inactive	inactive	inactive	inactive	
COc1ccc(CCN2CCC(Nc3nc4ccccc4n3Cc3ccc(F)cc3)CC2)cc1	inactive	19.9 µM (active) and 9.52 µM (active)	44.6 µM (active) and 26.8 µM (active)	28.1 µM (active) and 21.3 µM (active)	6.3 µM (active) and 10.7 µM (active)	12.6 µM (active) and 9.52 µM (active)	35.4 µM (active) and 26.8 µM (active)	inactive	39.8 µM (active) and 23.9 µM (active)	49.6 µM (active)			1.11 µM (active) and 3.76 µM (active)	1.4 µM (active) and 11.9 µM (active)	inactive	625 nM (active) and 3.35 µM (active)	17.6 µM (active) and 21.1 µM (active)		inactive	
CCCN[C@H]1CCc2nc(N)sc2C1	inactive	inactive	inactive	inactive	inactive	inactive	inactive			inactive			inactive	inactive	inactive	inactive	inactive		inactive	inactive
CCC(C)(Oc1ccc(C2(c3ccc(OC(C)(CC)C(=O)O)cc3)CCCCC2)cc1)C(=O)O (centres undefined)	inactive	inactive	inactive	inactive	inactive	inactive	inactive	inactive	inactive		inactive	inactive	inactive	inactive	inactive	inactive	inactive	inactive		inactive
CCCCOCCOC(=O)c1ccccc1C(=O)OCCOCCCC	inactive	inactive	inactive	inactive	inactive	inactive	inactive	inactive	inactive	inactive		47.5 µM (active) and inactive	inactive	53.3 µM (active) and inactive	inactive	26.7 µM (active)	inactive	inactive		
CC[C@@H](N)CO	inactive	inactive	inactive	inactive	inactive	inactive	inactive	inactive		inactive		inactive	inactive	inactive	inactive		inactive	inactive	inactive	
Cc1cc(Cc2cc(C)cc(C(C)(C)C)c2O)c(O)c(C(C)(C)C)c1	inactive	43.9 µM (active) and 43.6 µM (active)	49.2 µM (active) and inactive	43.9 µM (active) and 43.6 µM (active)	12.4 µM (active) and 15.5 µM (active)	15.6 µM (active) and 19.5 µM (active)	49.2 µM (active)		43.9 µM (active) and 34.7 µM (active)			27.4 µM (active)		61.4 µM (active)	inactive		30.8 µM (active)	inactive	inactive	
Oc1c(Cl)cc(Cl)c(Cl)c1Cc1c(O)c(Cl)cc(Cl)c1Cl	inactive	inactive and 38.9 µM (active)	inactive	inactive	3.88 µM (active)	inactive	inactive	inactive	inactive		3.43 µM (active) and 6.11 µM (active) and 6.68 µM (active)			inactive	inactive	1.93 µM (active) and 1.54 µM (active)	8.41 µM (active)	inactive	inactive	inactive
CC(C)(c1ccccc1)c1ccc(Nc2ccc(C(C)(C)c3ccccc3)cc2)cc1	inactive	inactive	inactive	inactive	inactive	inactive	inactive	inactive				inactive	inactive	inactive	inactive	inactive	inactive	inactive		
CC(C)(O)CCC(C)(C)O	inactive	inactive	inactive	inactive	inactive	inactive	inactive		inactive	inactive	inactive	inactive		inactive	inactive	inactive	inactive			
c1ccc2c(c1)-c1cccc3c1c-2cc1ccccc13	inactive	inactive	inactive	inactive	inactive	inactive	inactive	inactive	inactive	inactive		inactive	inactive	inactive	inactive	inactive and 545 nM (active)	inactive		inactive	

Reference: PubChem BioAssay (Tox21)
